Laboratory results as given in PubChem BioAssay AID1259415 (National Center for Advancing Translational Sciences (NCATS), 2018).
The whole screen tested about 410,000 compounds, of which about 18,000 (4.4%) were called active. Another 7% or so got no clear call; they are omitted. No stated cut-off is given here; in the data, active means activity change below about -60%; inconclusive means no clear call, values can overlap the other calls; inactive means above about -39%. Many of the other results were omitted from the sample, so actives are more common in it than they were.

Assay: qHTS Assay for inhibitors of the human cytomegalovirus (HCMV)
Conditions: HFF cells, HCMV-luciferase reporter, 72 h; at 57.5 µM; stronger effect = lower value
Outline: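 Screen run at 2 compound doses on HFFs infected with reporter HCMV, MOI 1 PFU/cell. Luciferase activity from cell lysates at 72 h post infection gave inhibition relative to buffer-only and Salinomycin wells.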
On the % scale 0 is the no-effect control and ±100 the full control effect.

Row | Compound | activity change, negative = inhibition
1 | CN(CC(=O)NCc1cccnc1)S(=O)(=O)c1cc(Cl)ccc1Cl | -21.9% (inactive)
2 | CCS(=O)(=O)c1nc(S(=O)(=O)c2ccc(C)cc2)c(NCc2ccc(Cl)cc2)s1 | -5.88% (inactive)
3 | O=C(CSc1oc(-c2ccco2)nc1S(=O)(=O)c1ccccc1)c1ccc(Cl)cc1 | -17.5% (inactive)
4 | CCc1ccccc1NC(=O)CSc1nc(C)c(C(=O)Nc2ccccc2)c(-c2ccc(Cl)cc2)c1C#N | -35.3% (inactive)
5 | Oc1c(Cl)cc(Cl)c(Cl)c1Cc1c(O)c(Cl)cc(Cl)c1Cl | -95.4% (active)
6 | CC(=O)NN1C(=O)c2ccccc2NC1c1ccccc1 (stereo not given) | 44.7% (inactive)
7 | CCOC(=O)C1SC2(C(F)(F)C(F)F)CC1(O)c1c(c(OC)c3occc3c1OC)O2 (stereo not given) | -23.2% (inactive)
8 | CCOc1cc(C(=O)NCCc2csc3nc(-c4ccc(C)cc4)nn23)cc(OCC)c1OCC | -29.1% (inactive)
9 | Cc1ccc(-c2noc(CSc3nnc(-c4ccc(Cl)cc4)n3C)n2)cc1 | -12.3% (inactive)
10 | COC(=O)c1nn(-c2cccc(Cl)c2)ccc1=O | -24.4% (inactive)
11 | O=C(NNC(=O)c1cccc(S(=O)(=O)Nc2ccc(Cl)cc2)c1)c1ccc(=O)[nH]c1 | 24% (inactive)
12 | Cc1ccc(C(=O)C[n+]2cc(-c3ccccc3)n3c2CCCCC3)cc1 | -92.1% (active)
13 | COc1ccccc1Nc1nc(N)nc(N)c1S(=O)(=O)c1ccccc1 | 21.5% (inactive)
14 | Cc1cccc(Nc2nc(C)nc(N)c2S(=O)(=O)c2ccccc2)c1 | 0.44% (inactive)
15 | CCOC(=O)c1ccc(NC(=O)C2CCN(S(=O)(=O)c3ccc4c(c3)CCCC(=O)N4)CC2)cc1 | -34.6% (inactive)
16 | NS(=O)(=O)c1ccc(CCNC(=O)CN2C(=O)c3ccccc3S2(=O)=O)cc1 | -13% (inactive)
17 | O=C(Nc1nccs1)c1cc(S(=O)(=O)N2CCOCC2)c(Cl)cc1Cl | 32.2% (inactive)
18 | COc1cc2c(cc1OC)C(COc1ccc(F)cc1)N(C(=O)c1ccccc1F)CC2 (stereo not given) | -11.8% (inactive)
19 | Nc1c(C(=O)OCC(=O)Nc2ccc(OC(F)F)cc2)[nH]c(=O)[nH]c1=O | -34.6% (inactive)
20 | Cc1nc2c(-c3ccc(F)cc3)c(C)nn2c(C)c1CCC(=O)NCc1ccco1 | -13.3% (inactive)
21 | Cc1c(C)n(Cc2ccc(Cl)cc2)c2ccc(C(=O)NCCc3ccc(S(N)(=O)=O)cc3)cc12 | 0% (inactive)
22 | CC(NC(=O)COc1cccnc1[N+](=O)[O-])c1ccc(Cl)cc1Cl (stereo not given) | -23.4% (inactive)
23 | CCn1c(CNC(=O)c2ccccc2)nnc1SCC(=O)N1CCN(c2ccccc2)CC1 | -25.6% (inactive)

Row | Compound | activity change, negative = inhibition
24 | CCOc1ccc(-c2cc3nc(C4CCN(C(=O)OC(C)(C)C)CC4)c(C(=O)Nc4ccc(C(=O)OC)cc4)cn3n2)cc1 | 24.4% (inactive)
25 | CCN(CC)CCNC(=O)c1cc2c(=O)oc3ccc(C)cc3c2s1 | 3.23% (inactive)
26 | Cc1cc([N+](=O)[O-])nn1CC(=O)Nc1ccc(Cc2ccncc2)cc1 | -63.5% (active)
27 | COCCNC(=O)c1ccc2c(c1)N=C(C)c1cc(C)ccc1S2 | -83.7% (active)
28 | COc1ccccc1-c1nnc(C2CCN(C(=O)c3ccc(Cl)cc3)CC2)o1 | -8.12% (inactive)
29 | O=C(c1ccccc1F)N1CCC(c2nc3c(nnn3Cc3cccc(F)c3)c(=O)[nH]2)CC1 | 67.9% (inactive)
30 | COc1ccc(-c2c(C#Cc3ccccc3)c3ccccc3n2C)cc1 | -78.4% (active)
31 | Cc1ccnc(NC(=O)C2CCN(S(=O)(=O)c3c(C)c(C)cc(C)c3C)CC2)c1 | -4.39% (inactive)
32 | COc1ccc(-n2c(=O)c3c(c4cc(OC)ccc4n3C)n(Cc3cccc(C)c3)c2=O)cc1 | -5.82% (inactive)
33 | Cc1nn(-c2ccccc2)c2c1C(c1cccc([N+](=O)[O-])c1)N(c1ccccc1)C(=O)N2 (stereo not given) | -9.36% (inactive)
34 | CCOC(=O)CN(C(=O)COc1nc(-c2ccccc2)cc(C)c1C#N)c1ccc(F)cc1 | -37.6% (inactive)
35 | Cc1ccc(CS(=O)(=O)c2ncc(Cl)c(C(=O)Nc3nnc(C)s3)n2)cc1 | -111% (active)
36 | O=C(CSCc1c(Cl)cccc1Cl)NN1C(=O)c2ccccc2C1=O | 12.2% (inactive)
37 | CCOc1ccccc1NC(=O)CN1CCN(S(=O)(=O)c2ccc(Br)cc2)CC1 | -1.48% (inactive)
38 | Cc1ccc(CCNC(=O)Cn2c(-c3cccs3)cc3cc(F)ccc32)cc1 | -16.7% (inactive)
39 | CCOc1cccc(CC(=O)N2CCc3c([nH]c4ccccc34)C2c2ccc(OC)cc2)c1OCC (stereo not given) | 31.4% (inactive)
40 | CC(=N\NC(=O)c1cc(Br)ccc1O)/C(=N/O)C(=O)Nc1ccccc1 | 0% (inactive)
41 | CCOC(=O)c1c(C)oc2nc(C)nc(Nc3ccc(CC)cc3)c12 | 8.66% (inactive)
42 | CCOc1cccc(=NC2CCCCC2)c2c(C)[nH]c(C)c12 | -110% (active)
43 | COc1cc(/C=C/C(=O)N2CCc3ccccc3C2)cc(OC)c1OC | 84.9% (inactive)
44 | COc1cc(C(=O)NCCS(=O)(=O)N2CCN(c3ccccc3)CC2)cc(OC)c1OC | 38.7% (inactive)
45 | CCOC(=O)C(C)n1cnc2scc(-c3ccc(C)c(C)c3)c2c1=O (stereo not given) | -39.3% (inactive)
46 | O=C(Nc1cccc(S(=O)(=O)Nc2ccc(Cl)cc2)c1)c1ccc2c(c1)OCCO2 | -94.5% (active)

Row | Compound | activity change, negative = inhibition
47 | O=C(CSc1nccn1Cc1ccc(F)cc1)NCc1ccccc1 | -14.9% (inactive)
48 | CC(C)(C)CC(C)(C)NCC(O)COCCOc1ccc(Br)cc1 (stereo not given) | -100% (active)
49 | Cc1ccc(C(=O)NNC(=O)c2ccncc2)cc1S(=O)(=O)N1CCCCC1 | -15.8% (inactive)
50 | O=C(NCc1ccccc1)c1cc(-c2cccc(Cl)c2)on1 | 21.7% (inactive)
51 | CCOC(=O)c1nnn(CC(=O)NC(=O)Nc2ccccc2F)c1C(=O)OCC | 11.6% (inactive)
52 | Cc1ccc(C(=O)Nc2nnc(C3=COCCO3)o2)cc1C | -0.804% (inactive)
53 | CC(=O)N1c2ccc(S(=O)(=O)N3CCCCCC3)cc2CC1C(=O)NCc1ccccc1C (stereo not given) | 8.34% (inactive)
54 | Cc1nc2ccccc2cc1OCc1ccc(F)cc1 | -82.9% (active)
55 | CC(C)C[C@@H](COCc1ccc(Cl)cc1)N1CCN(C(=O)c2ccc(Cl)cc2Cl)CCC1=O | -13.1% (inactive)
56 | O=C(CN1CCN(c2ccc(Cl)cc2)CC1)c1ccccc1 | -68.8% (active)
57 | CCc1ccc2c(c1)NC(=O)C2(C)Cc1ccc(OC(F)(F)F)cc1 (stereo not given) | -75.3% (active)
58 | COc1ccccc1OC(=O)c1ccc(C)c(S(=O)(=O)N2CCOCC2)c1 | 2.56% (inactive)
59 | Cc1cc(NC(=O)c2cc(-c3cccs3)on2)nn1Cc1ccc(Cl)cc1 | -28.3% (inactive)
60 | COc1ccc(CNC(=O)c2cc3c(-c4ccccc4F)nn(C)c3s2)c(OC)c1 | -64.7% (active)
61 | COc1ccc(Cc2nc3ccc(C(=O)NCc4ccccc4C)cc3o2)cc1 | -89.9% (active)
62 | Cc1cccc(NC(=O)N2CCN(C)c3ncccc32)c1C | 12% (inactive)
63 | O=C(Cc1cccs1)N(CC1CCCO1)C1(C(=O)NC2CCCCC2)CCCCC1 (stereo not given) | -20.9% (inactive)
64 | COc1ccc2c(c1)Cc1sc(NC(=O)c3ccccc3Br)nc1-2 | -70.4% (active)
65 | CCCCN(C)S(=O)(=O)c1ccc(C(=O)Nc2sc3c(c2C(N)=O)CC(C)(C)NC3(C)C)cc1 | -1.57% (inactive)
66 | Cc1ccc(Nc2nc(Cl)c(C=O)s2)cc1 | -12.1% (inactive)
67 | CC(=O)OC1=C(C(C)=O)N(Cc2ccccc2)S(=O)(=O)c2ccccc21 | 3.57% (inactive)
68 | CCc1c(C)nc2c(-c3ccccc3)c(C)nn2c1Nc1ccc(NC(C)=O)cc1 | -66.5% (active)
69 | CC(C)NC(=O)N1CCN(c2ccncc2S(=O)(=O)N2CCCCC2)CC1 | 9.43% (inactive)

Row | Compound | activity change, negative = inhibition
70 | O=C(NCc1ccncc1)C(=O)NCc1ccco1 | -17.8% (inactive)
71 | COc1cccc(N2CCN(c3ccc4nnc(CCC(=O)N5CCN(C)CC5)n4n3)CC2)c1 | -14.4% (inactive)
72 | Cc1cccc(NC(=O)N2CCC(CN3CCc4ccccc4C3)CC2)c1C | 7.59% (inactive)
73 | O=C(NC1CCCC1)c1csc(C(O)c2cccc(Cl)c2)n1 (stereo not given) | -12.9% (inactive)
74 | CC1(C(=O)NCC2CCOCC2)Cc2c(-c3cccc(C(N)=O)c3)ccnc2O1 (stereo not given) | 28.9% (inactive)
75 | CCCCC(=O)NNC(=S)NC(=O)C(c1ccccc1)c1ccccc1 | -31.6% (inactive)
76 | O=c1oc(-c2ccco2)nc2sc3c(c12)CCCCC3 | 69% (inactive)
77 | CCCCN(CC)CCCNC(=O)c1nn(C)c2c1CSc1ccccc1-2 | -32.8% (inactive)
78 | CCOC(=O)[C@]12Cc3cc(OC)ccc3[C@H]1N(C(C)C)C(=O)c1ccccc12 | -109% (active)
79 | CCCC(=O)Nc1cc2nn(-c3ccccc3)nc2cc1C | 123% (inactive)
80 | CC(=O)Nc1ccc(CC#N)cc1 | 26.2% (inactive)
81 | CCOC(=O)c1cc2c(=O)n3ccccc3nc2n(CC2CCCO2)c1=NC(=O)c1ccccc1Br (stereo not given) | 24.4% (inactive)
82 | c1ccc2sc(SNC3CCCCC3)nc2c1 | 15% (inactive)
83 | COc1ccc(S(=O)(=O)N2CCCC(C(=O)Nc3ccc(NC(=O)c4ccccn4)cc3)C2)cc1 (stereo not given) | 62.8% (inactive)
84 | CSc1nc(N(C)NC(=O)c2cccc(C)c2)c2ccccc2n1 | -87.3% (active)
85 | COc1ccc(-n2c(SC)nc3sc4c(c3c2=O)CCN(C(C)=O)C4)cc1 | 24.9% (inactive)
86 | COc1cccc(CNS(=O)(=O)c2csc(C(N)=O)c2)c1 | -30.1% (inactive)
87 | CCC(=O)N1CCc2cc(Br)cc(S(=O)(=O)CCC(=O)NCc3ccccc3OC)c21 | -3.98% (inactive)
88 | Cc1[nH]c(C)c(S(=O)(=O)N2CCN(c3cccc(C(F)(F)F)c3)CC2)c1C(=O)N1CCCCC1 | -80.2% (active)
89 | COc1ccc(OC)c(CNC(=O)Cn2nc(C)c3c(C)n(-c4ccccc4)nc3c2=O)c1 | -18.6% (inactive)
90 | CCCS(=O)(=O)Nc1cccc(-c2cn3ccsc3n2)c1 | -0.309% (inactive)
